The target in test [1] is Leukocyte tyrosine kinase receptor (Homo sapiens) (UniProt P29376). The following applies: at 1 µM.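 Further: each value is the mean inhibition of LTK.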
Test [2] addresses Tyrosine-protein kinase Lyn (Homo sapiens) (UniProt P07948). The following applies: at 0.1 µM.
For test [3] the target is unchanged. The following applies: at 1 µM.
For test [4] the target is unchanged. Particulars: at 0.1 µM. The source holds these as a separate data set.
Test [5] has the same target. Particulars: at 1 µM. This is another data set of the same source.
In test [6] the target is T1, Tyrosine-protein kinase Mer (Homo sapiens) (UniProt Q12866).
T1 sequence (whole entry): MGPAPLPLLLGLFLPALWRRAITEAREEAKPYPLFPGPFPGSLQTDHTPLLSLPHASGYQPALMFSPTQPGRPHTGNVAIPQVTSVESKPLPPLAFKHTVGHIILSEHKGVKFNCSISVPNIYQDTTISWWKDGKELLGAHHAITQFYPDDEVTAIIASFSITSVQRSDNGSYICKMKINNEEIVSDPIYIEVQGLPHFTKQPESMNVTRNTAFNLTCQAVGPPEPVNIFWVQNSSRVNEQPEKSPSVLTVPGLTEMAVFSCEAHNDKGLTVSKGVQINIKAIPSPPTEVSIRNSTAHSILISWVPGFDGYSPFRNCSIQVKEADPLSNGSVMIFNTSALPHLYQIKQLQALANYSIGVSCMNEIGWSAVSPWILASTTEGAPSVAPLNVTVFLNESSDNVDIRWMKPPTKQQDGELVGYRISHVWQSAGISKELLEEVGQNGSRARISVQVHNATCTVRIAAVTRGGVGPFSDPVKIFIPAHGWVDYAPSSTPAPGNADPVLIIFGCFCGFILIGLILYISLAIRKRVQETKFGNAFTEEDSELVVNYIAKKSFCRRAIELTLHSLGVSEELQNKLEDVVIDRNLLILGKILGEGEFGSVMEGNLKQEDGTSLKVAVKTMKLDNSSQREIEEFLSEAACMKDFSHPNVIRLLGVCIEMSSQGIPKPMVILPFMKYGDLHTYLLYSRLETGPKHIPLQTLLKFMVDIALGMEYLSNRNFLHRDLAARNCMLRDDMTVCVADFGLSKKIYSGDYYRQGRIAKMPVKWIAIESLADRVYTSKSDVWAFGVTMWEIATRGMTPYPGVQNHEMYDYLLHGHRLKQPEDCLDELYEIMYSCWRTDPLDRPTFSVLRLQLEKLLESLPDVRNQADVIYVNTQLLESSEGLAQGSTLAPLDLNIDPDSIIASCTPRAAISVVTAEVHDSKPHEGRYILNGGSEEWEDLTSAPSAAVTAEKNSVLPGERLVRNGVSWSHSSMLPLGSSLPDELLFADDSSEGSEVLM
Particulars: at 0.1 µM.

Test [7] has as its target T1, Tyrosine-protein kinase Mer (Homo sapiens). The following applies: at 1 µM.
In test [8] the target is Hepatocyte growth factor receptor (Homo sapiens) (UniProt P08581). Particulars: at 0.1 µM.
The target is the same in test [9]. The following applies: at 1 µM.
The target of test [10] is T2, Muscle, skeletal receptor tyrosine-protein kinase (Homo sapiens) (UniProt O15146).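 Further: values are mean inhibition of MuSK from the GSK PKIS kinase screening panel.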
T2 sequence (whole entry): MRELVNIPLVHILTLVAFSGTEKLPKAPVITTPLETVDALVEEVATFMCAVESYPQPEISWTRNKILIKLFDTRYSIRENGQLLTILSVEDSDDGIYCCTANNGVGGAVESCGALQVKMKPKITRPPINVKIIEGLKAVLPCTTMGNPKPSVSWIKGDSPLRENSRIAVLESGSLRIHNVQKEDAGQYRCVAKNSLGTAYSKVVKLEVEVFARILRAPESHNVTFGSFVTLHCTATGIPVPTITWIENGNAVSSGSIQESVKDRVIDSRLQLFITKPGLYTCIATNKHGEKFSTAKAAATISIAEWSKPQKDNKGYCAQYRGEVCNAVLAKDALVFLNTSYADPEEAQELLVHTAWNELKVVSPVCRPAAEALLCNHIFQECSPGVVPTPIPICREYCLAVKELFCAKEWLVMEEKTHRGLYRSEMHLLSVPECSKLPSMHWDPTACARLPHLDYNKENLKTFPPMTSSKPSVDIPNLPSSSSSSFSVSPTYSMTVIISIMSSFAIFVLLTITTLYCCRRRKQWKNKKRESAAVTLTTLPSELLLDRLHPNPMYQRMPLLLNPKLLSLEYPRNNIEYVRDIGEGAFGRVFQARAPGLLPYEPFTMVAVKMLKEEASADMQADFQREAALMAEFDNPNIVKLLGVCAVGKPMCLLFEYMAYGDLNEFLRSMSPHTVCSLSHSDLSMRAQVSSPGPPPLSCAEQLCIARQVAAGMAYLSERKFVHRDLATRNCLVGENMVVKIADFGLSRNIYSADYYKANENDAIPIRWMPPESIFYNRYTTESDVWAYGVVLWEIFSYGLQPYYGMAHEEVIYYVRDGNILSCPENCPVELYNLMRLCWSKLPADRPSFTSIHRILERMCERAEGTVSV
The following applies: at 0.1 µM.

Leukocyte tyrosine kinase receptor (Homo sapiens), sequence (P29376 whole entry): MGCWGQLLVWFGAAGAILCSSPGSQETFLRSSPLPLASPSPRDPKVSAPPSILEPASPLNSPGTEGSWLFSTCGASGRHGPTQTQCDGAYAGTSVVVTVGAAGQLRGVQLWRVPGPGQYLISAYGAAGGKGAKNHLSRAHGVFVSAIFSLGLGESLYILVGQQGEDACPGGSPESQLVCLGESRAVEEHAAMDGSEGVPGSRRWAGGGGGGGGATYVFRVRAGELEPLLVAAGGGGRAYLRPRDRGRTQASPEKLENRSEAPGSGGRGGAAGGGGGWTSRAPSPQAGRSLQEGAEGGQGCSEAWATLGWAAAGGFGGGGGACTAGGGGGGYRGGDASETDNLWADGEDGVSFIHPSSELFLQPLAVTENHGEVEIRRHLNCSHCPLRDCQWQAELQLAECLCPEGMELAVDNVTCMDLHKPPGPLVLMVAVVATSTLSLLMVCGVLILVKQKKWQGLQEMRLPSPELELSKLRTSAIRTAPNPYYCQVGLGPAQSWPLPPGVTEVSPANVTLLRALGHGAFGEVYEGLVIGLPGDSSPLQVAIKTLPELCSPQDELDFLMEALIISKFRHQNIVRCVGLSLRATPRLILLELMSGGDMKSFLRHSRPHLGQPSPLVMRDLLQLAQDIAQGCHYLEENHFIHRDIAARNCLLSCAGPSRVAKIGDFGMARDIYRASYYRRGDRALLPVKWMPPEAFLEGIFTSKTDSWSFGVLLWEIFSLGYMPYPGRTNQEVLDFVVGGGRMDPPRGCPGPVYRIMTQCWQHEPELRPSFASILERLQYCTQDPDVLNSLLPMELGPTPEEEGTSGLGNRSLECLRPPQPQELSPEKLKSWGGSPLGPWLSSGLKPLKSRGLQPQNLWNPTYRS
Hepatocyte growth factor receptor (Homo sapiens), sequence (P08581 whole entry): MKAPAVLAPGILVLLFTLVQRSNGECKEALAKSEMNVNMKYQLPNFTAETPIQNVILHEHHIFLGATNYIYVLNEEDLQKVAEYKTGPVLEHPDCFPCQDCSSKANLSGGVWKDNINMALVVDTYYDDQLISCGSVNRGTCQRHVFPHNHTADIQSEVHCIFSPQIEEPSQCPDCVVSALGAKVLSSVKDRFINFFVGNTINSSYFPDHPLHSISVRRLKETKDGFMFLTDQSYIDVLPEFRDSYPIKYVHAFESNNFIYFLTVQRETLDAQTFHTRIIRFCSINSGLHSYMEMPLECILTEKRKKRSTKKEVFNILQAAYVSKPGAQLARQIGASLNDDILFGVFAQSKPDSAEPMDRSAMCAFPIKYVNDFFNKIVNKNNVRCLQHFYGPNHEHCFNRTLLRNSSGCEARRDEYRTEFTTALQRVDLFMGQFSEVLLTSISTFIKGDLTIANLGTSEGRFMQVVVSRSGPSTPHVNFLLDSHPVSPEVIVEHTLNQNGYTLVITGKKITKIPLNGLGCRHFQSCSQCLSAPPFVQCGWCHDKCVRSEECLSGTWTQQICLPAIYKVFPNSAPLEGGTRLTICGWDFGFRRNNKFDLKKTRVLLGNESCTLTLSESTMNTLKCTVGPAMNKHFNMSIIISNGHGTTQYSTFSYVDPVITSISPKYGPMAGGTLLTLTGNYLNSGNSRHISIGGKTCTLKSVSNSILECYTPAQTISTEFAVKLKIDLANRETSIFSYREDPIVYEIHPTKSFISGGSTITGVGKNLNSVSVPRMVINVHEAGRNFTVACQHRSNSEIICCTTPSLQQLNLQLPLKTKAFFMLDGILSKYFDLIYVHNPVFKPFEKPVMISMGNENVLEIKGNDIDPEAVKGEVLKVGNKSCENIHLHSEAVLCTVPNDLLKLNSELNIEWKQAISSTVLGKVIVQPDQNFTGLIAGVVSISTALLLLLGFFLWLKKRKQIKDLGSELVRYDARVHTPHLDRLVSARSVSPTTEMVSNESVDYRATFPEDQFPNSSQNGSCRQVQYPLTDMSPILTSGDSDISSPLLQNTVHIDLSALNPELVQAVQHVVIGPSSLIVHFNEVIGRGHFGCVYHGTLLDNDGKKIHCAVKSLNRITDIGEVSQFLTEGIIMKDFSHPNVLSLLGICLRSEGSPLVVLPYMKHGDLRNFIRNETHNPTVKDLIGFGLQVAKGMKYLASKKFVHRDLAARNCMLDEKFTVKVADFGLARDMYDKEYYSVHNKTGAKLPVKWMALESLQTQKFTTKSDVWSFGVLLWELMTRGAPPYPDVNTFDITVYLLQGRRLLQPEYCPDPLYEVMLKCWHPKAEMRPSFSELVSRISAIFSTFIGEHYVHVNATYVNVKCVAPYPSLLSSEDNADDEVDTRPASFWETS
Tyrosine-protein kinase Lyn (Homo sapiens), sequence (P07948 2-512 limits assumed): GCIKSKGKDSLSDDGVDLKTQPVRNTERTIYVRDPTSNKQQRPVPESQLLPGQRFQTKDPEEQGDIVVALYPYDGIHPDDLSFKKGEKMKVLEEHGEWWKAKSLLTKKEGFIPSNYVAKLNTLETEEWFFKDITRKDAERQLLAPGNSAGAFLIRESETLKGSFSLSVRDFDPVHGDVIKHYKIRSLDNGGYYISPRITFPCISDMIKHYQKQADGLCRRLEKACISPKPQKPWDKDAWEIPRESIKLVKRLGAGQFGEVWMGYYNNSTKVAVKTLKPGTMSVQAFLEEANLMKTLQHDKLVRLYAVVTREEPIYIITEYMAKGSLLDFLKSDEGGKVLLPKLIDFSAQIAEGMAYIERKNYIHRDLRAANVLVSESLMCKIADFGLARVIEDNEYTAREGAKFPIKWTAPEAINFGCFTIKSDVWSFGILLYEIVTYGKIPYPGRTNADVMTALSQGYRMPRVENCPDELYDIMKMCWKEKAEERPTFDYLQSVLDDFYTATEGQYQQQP

For `Nc1ccc(C#Cc2cncnc2Nc2ccc(OCc3cccc(F)c3)c(Cl)c2)cc1`, the inhibition in test [1] worked out at 3.27%; in test [2], 3.52%; in test [3], 4.42%; in test [4], 3.04%; in test [5], 3.28%; in [6] it was 1.5%. The inhibition was 2.05% in test [7], 1.74% in [8], 3.8% in test [9] and -0.05% in test [10].

As for `Oc1cccc(-c2nc(-c3ccccc3)[nH]c2-c2ccncc2)c1`, the inhibition worked out at 7.05% in test [1]; 9.9% in [2]; 31.3% in [3]; 6.99% in test [4]; 25.4% in [5]; 1.35% in test [6]. Besides, the inhibition in test [7] came to 6.42%; in [8], 6.73%; in [9], 11.1%; in test [10], 4.05%.

Regarding `CC(C)c1ccc2c(c1)NC(=O)/C2=N/Nc1ccc(S(N)(=O)=O)cc1`, the inhibition amounted to 0.89% in [1]; 3.02% in test [2]; 12.2% in [3]; 2.61% in test [4]; 10.5% in test [5]; 0.63% in test [6]. Also, the inhibition is 1.96% in [7], 0.7% in [8], 1.76% in test [9] and -0.51% in [10].

As for `N#Cc1cccc(Nc2nccc(-c3cnn4ncccc34)n2)c1`, the inhibition was found to be 12.7% in test [1]; 6.49% in test [2]; 31.5% in [3]; 4.82% in test [4]; 22.2% in test [5]; 7.85% in test [6]. In addition, the inhibition in test [7] came to 46%; in test [8], 6.82%; in test [9] it was 17.3%; in [10], 5.72%.

With `NS(=O)(=O)c1ccc(Nc2cc(-c3cccc(O)c3)n[nH]2)cc1`, the inhibition in [1] was 3.32%; in test [2] it was 6.83%; in [3], 8.1%; in test [4], 3.6%; in test [5], 3.96%; in test [6], 0.91%. Besides, the inhibition was 6.51% in test [7], 5.16% in test [8], 2.36% in test [9] and 4.32% in test [10].

Take `CCCN1CCCC(c2ccc(Nc3nc(Nc4cc(F)ccc4C(N)=O)c4cc[nH]c4n3)c(OC)c2)C1` (stereo not given): the inhibition in test [1] turned out to be 95.5%; in test [2], 7.48%; in test [3], 7.83%; in test [4], 3.89%; in [5] it was 4.64%; in [6], 3.05%. For the same molecule, the inhibition in [7] was determined as 14.1%; in [8] it was 2.96%; in [9] it was 20.6%; in [10], 3.6%.

Regarding `CCn1c(-c2nonc2N)nc2c(C#CC(C)(C)O)nc(OCCNC)cc21`, the inhibition in test [1] is 4.95%; in test [2], 5.06%; in test [3], 5.53%; in [4] it was 2.97%; in test [5], 3.02%; in test [6], 2.03%. The inhibition in test [7] was 2.24%; in test [8] it was 4.48%; in test [9], 0.4%; in test [10], 1.71%.

Turning to `COc1cccc(-n2ncc3c(N/N=C/c4ccc(S(C)(=O)=O)cc4)ncnc32)c1`, the inhibition in [1] was 2.05%; in test [2], 54.1%; in test [3], 76.5%; in test [4] it was 48.1%; in test [5], 73.3%; in [6], 6.96%. The inhibition in test [7] turned out to be 28.3%; in test [8], 14.5%; in test [9] it was 47.6%; in [10], 12.1%.

Consider `c1ccc(Cc2nc3ccc(Nc4ncnc5ccccc45)cc3[nH]2)cc1`, for which the inhibition in test [1] worked out at 2.52%; in [2], 5.18%; in [3] it was 10.3%; in [4] it was 2.45%; in test [5] it was 8.65%; in [6], 0.72%. The inhibition in test [7] is 1.74%; in [8] it was 4.71%; in test [9], 7.9%; in test [10] it was 3.14%.

Consider `NC(=O)c1sc(-n2cnc3ccccc32)cc1OCc1ccccc1Br`, for which the inhibition in test [1] is 6.11%; in test [2], 4.01%; in test [3] it was 6.01%; in test [4], 1.96%; in test [5], 3.34%; in test [6], 1.26%. The inhibition in test [7] was found to be 2.98%; in test [8] it was 3.2%; in [9] it was 6.5%; in test [10], 3.93%.

With `OCc1ccc(-c2nc(-c3ccccn3)c(-c3ccc4c(c3)OCO4)[nH]2)cc1`, the inhibition in [1] is 4.28%; in test [2], 6.03%; in [3], 6.58%; in test [4], 3.09%; in test [5], 3.31%; in [6] it was 0.75%. Also, the inhibition in test [7] was 1.08%; in test [8] it was 11.7%; in [9], 8.92%; in test [10], 3.11%.

Turning to `ON=C1CCc2cc(-c3nc(C4CCNCC4)[nH]c3-c3ccncc3)ccc21`, the inhibition is 1.88% in test [1]; 0.17% in test [2]; 2.43% in [3]; -0.33% in [4]; 0.99% in [5]; -0.13% in test [6]. In addition, the inhibition is 2.76% in test [7], 0.32% in test [8], 4.34% in test [9] and -1.09% in test [10].

On to `N#Cc1c(NC(=O)c2ccccc2F)sc2c1CCCC2`, for which the inhibition was -0.82% in test [1]; -0.87% in test [2]; 0.22% in test [3]; -0.31% in test [4]; 0.82% in test [5]; -1.5% in test [6]. Moreover, the inhibition is 0.64% in test [7], 10.5% in test [8], 4.86% in test [9] and 1.84% in test [10].

As for `NS(=O)(=O)c1ccc(NC=C2C(=O)Nc3ccc4ncsc4c32)cc1`, the inhibition in test [1] is 17.3%; in test [2], 11.5%; in [3], 47.1%; in test [4], 7.96%; in test [5], 40.9%; in test [6] it was 3.9%. The inhibition in test [7] was determined as 16.3%; in [8], 18.8%; in test [9], 62.2%; in [10], 23.7%.

For the molecule `COc1ccc(-c2nn3ncccc3c2-c2ccnc(Nc3cccc(C(F)(F)F)c3)n2)cc1`, the inhibition stood at 2.59% in [1]; 4.45% in [2]; 12.7% in [3]; 3.78% in test [4]; 10.3% in test [5]; 1.45% in test [6]. The inhibition in [7] was determined as 3.23%; in [8], 6.61%; in test [9], 12.1%; in test [10] it was 2.37%.

For `Nc1nccc(C#Cc2cncnc2Nc2ccc(OCc3cccc(F)c3)c(Cl)c2)n1`, the inhibition in test [1] is 2.75%; in [2], 3.62%; in [3], 3.49%; in [4], 3.64%; in [5] it was 1.57%; in [6], 2.77%. Also, the inhibition in test [7] worked out at 9.35%; in test [8], 4.74%; in [9], 8.47%; in test [10], 4.37%.

As to `O=C1Nc2ccccc2/C1=C/Nc1ccc2[nH]c(=O)[nH]c2c1`, the inhibition was found to be 13.2% in [1]; 10.5% in [2]; 30.1% in test [3]; 7.45% in test [4]; 23.2% in [5]; 1.74% in test [6]. Also, the inhibition in test [7] turned out to be 7.93%; in [8], 7.49%; in test [9] it was 14.8%; in [10] it was 6.75%.

For orientation: inhibition means the relative decrease from the control value, in per cent.
